Holding throughout (conditions): mRNA level, 48 h; actives raise or lower the signal
Read-out in experiment [1]: growth arrest and DNA damage 45 (GADD45B), GADD45B (gene 4616)
Nature of the experiment: LTEA_HepaRG_GADD45B: Life Technologies and Expression Analysis (LTEA) Assay for growth arrest and DNA damage 45 (GADD45B) using HepaRG (AID 2283461). In short, it runs like this: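 Transcript level quantified by Fluidigm TaqMan qRT-PCR with three housekeeping genes for normalization, analyzed for up- or down-regulation against 0.5% DMSO. HepaRG cultures dosed 48 h at eight half-log concentrations up to 100 uM, duplicates.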

Read-out in experiment [2]: ABC Transporter (ABCC3), ABCC3 (gene 8714)
The experiment is described as follows: LTEA_HepaRG_ABCC3: Life Technologies and Expression Analysis (LTEA) Assay for ABC Transporter (ABCC3) using HepaRG (AID 2283462). In short, it runs like this: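 Transcript level by TaqMan qRT-PCR, normalised to three housekeeping genes, fitted in both directions relative to vehicle. Chemicals tested in duplicate at eight half-log concentrations up to 100 uM for 48 h on HepaRG cells (0.5% DMSO).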

Read-out in experiment [3]: ABC Transporter (ABCB11), ABCB11 (gene 8647)
Nature of the experiment: LTEA_HepaRG_ABCB11: Life Technologies and Expression Analysis (LTEA) Assay for ABC Transporter (ABCB11) using HepaRG (AID 2283463). In outline:
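Differentiated human HepaRG cells in serum-free induction medium, dosed in duplicate for 48 h. Eight-point half-log series from 100 uM in 0.5% DMSO; ABCB11 mRNA by qRT-PCR, normalized to ACTB, GAPDH, POLR2A, fitted bidirectionally versus DMSO.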

Read-out in experiment [4]: ABC Transporter (ABCC2), ABCC2 (gene 1244)
Nature of the experiment: LTEA_HepaRG_ABCC2: Life Technologies and Expression Analysis (LTEA) Assay for ABC Transporter (ABCC2) using HepaRG (AID 2283464). In outline:
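Endpoint is ABCC2 transcript level from qRT-PCR, normalized to three housekeeping genes and fitted bidirectionally relative to DMSO. Human HepaRG cells received test chemical for 48 h at up to 100 uM (8 points, half-log steps, 0.5% DMSO), duplicate wells.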

Read-out in experiment [5]: Broad substrate specificity ATP-binding cassette transporter ABCG2 (Homo sapiens) (UniProt Q9UNQ0)
Nature of the experiment: LTEA_HepaRG_ABCG2: Life Technologies and Expression Analysis (LTEA) Assay for ABC Transporter (ABCG2) using HepaRG (AID 2283465). In short, it runs like this:
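Differentiated HepaRG cells were exposed for 48 h in serum-free induction medium to 8 half-log concentrations, top 100 uM, in 0.5% DMSO. ABCG2 mRNA was measured by qRT-PCR, normalized to ACTB, GAPDH and POLR2A, with bidirectional fitting versus DMSO.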

Read-out in experiment [6]: Peroxisomal acyl-coenzyme A oxidase 1 (ACOX1) gene, ACOX1 (gene 51)
Nature of the experiment: LTEA_HepaRG_ACOX1: Life Technologies and Expression Analysis (LTEA) Assay for Peroxisomal acyl-coenzyme A oxidase 1 (ACOX1) gene using HepaRG (AID 2283467). In outline: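 HepaRG cells, plated 48 h then switched to serum-free induction medium, were exposed in duplicate for 48 h to 8-point half-log concentrations up to 100 uM in 0.5% DMSO. ACOX1 mRNA was measured by qRT-PCR, normalized to ACTB/GAPDH/POLR2A, and fitted bidirectionally versus DMSO.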

Read-out in experiment [7]: Alkaline Phosphatase, Placental (ALPP) gene, ALPP (gene 250)
The experiment is described as follows: LTEA_HepaRG_ALPP: Life Technologies and Expression Analysis (LTEA) Assay for Alkaline Phosphatase, Placental (ALPP) gene using HepaRG (AID 2283468). In outline:
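ALPP transcript level, measured by qRT-PCR and normalized to three housekeeping genes (ACTB, GAPDH, POLR2A), after 48 h dosing of differentiated HepaRG in serum-free induction medium. Top concentration 100 uM with half-log dilutions (8 points, 0.5% DMSO, duplicates); bidirectional fitting relative to DMSO.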

Read-out in experiment [8]: Bcl-2 (BAD) gene, BAD (gene 572)
The experiment is described as follows: LTEA_HepaRG_BAD: Life Technologies and Expression Analysis (LTEA) Assay for Bcl-2 (BAD) gene using HepaRG (AID 2283469). In short, it runs like this: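 Differentiated HepaRG cells were exposed in duplicate in 0.5% DMSO for 48 h to eight-point half-log concentrations up to 100 uM. BAD mRNA was measured by Fluidigm TaqMan qRT-PCR, normalized to ACTB, GAPDH and POLR2A, and fitted bidirectionally against DMSO.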

Read-out in experiment [9]: Bcl-2 (BAX) gene, BAX (gene 581)
Nature of the experiment: LTEA_HepaRG_BAX: Life Technologies and Expression Analysis (LTEA) Assay for Bcl-2 (BAX) gene using HepaRG (AID 2283470). In outline: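 Concentration-response endpoint fitted in both directions relative to 0.5% DMSO vehicle. Human HepaRG cultures receive test chemicals for 48 h at up to 100 uM; BAX mRNA is quantified by qRT-PCR against housekeeping genes.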

Read-out in experiment [10]: ATP-citrate lyase (ACLY), ACLY (gene 47)
Nature of the experiment: LTEA_HepaRG_ACLY: Life Technologies and Expression Analysis (LTEA) Assay for ATP-citrate lyase (ACLY) using HepaRG (AID 2283466). In outline:
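Differentiated HepaRG cells exposed 48 h in serum-free induction medium to eight half-log concentrations up to 100 uM in 0.5% DMSO, duplicates. Transcript measured by Fluidigm TaqMan qRT-PCR, normalized to ACTB, GAPDH, POLR2A; bidirectional fit versus DMSO.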

Calls of active or inactive are those of the source. Rule for the calls: active = hit-call score of the fitted dose curve at least 0.9, where 1 is the maximum; inactive = score below 0.9.

Chain of Broad substrate specificity ATP-binding cassette transporter ABCG2 (Homo sapiens) (Q9UNQ0 whole entry, looked up): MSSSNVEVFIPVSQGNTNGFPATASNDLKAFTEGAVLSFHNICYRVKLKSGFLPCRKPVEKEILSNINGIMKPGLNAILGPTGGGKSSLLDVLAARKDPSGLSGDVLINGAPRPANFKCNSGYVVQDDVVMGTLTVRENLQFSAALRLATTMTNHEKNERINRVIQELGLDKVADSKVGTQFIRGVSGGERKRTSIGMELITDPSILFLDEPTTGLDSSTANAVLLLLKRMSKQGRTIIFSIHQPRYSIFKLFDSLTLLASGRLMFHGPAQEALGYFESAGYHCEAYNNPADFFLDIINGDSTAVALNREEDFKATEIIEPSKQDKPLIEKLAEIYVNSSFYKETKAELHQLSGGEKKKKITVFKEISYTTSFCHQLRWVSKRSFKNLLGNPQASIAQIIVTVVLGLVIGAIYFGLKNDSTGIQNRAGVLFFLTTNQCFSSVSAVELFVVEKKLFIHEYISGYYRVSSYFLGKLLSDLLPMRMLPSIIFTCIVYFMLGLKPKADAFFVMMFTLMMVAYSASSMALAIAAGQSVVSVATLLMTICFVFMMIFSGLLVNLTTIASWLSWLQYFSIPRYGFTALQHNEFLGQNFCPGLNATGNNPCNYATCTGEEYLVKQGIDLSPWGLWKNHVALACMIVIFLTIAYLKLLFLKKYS

On to `COP(N)(=O)SC` (stereo unspecified), for which the compound was called inactive in experiment [1], in [2], in [3], in experiment [4], in experiment [5] and in experiment [6]. For the same compound, the compound was classed as inactive in experiment [7], in experiment [8] and in experiment [9].
Usually AC50 stands for the concentration giving half of the maximal activity seen. On to `COP(=S)(OC)Oc1nc(Cl)c(Cl)cc1Cl`, for which the compound was called inactive in [1], in experiment [2], in experiment [4], in experiment [5], in experiment [6] and in experiment [7]. In addition, the call in experiment [8] and in [9] was inactive. In experiment [3], the AC50 was 86.7 µM (active).
With `CCCC1COC(Cn2cncn2)(c2ccc(Cl)cc2Cl)O1` (stereo unspecified), the result in [1] and in experiment [8] was inactive. Besides, the AC50 in experiment [2] is 12.2 µM (active); in experiment [3] it was 36.9 µM (active); in experiment [4], 68.5 µM (active); in experiment [5] it was 22.2 µM (active); in experiment [6], 25.9 µM (active); in experiment [7], 25.6 µM (active). Also, the concentration at half-maximal activity (AC50) in [9] is 81 µM (active).
Regarding `CC(C)C1(C)N=C(c2nc3ccccc3cc2C(=O)O)NC1=O` (stereo unspecified), the compound was called inactive in experiment [1], in [2], in [3], in [4], in [5] and in experiment [6]. Further, the call in experiment [7], in experiment [8] and in [9] was inactive.
On to `Fc1ccc(Oc2ccnc3cc(Cl)cc(Cl)c23)cc1`, for which the compound was called inactive in experiment [1], in [2], in experiment [4], in [6], in experiment [8] and in experiment [9]. Besides, the AC50 in experiment [5] and in [7] was 50 µM (active) throughout.
For `CCCCNC(=O)OCC#CI`, the call in experiment [1], in [2], in experiment [10], in experiment [6], in experiment [8] and in experiment [9] was inactive. Also, the AC50 in [3] was 50 µM (active); in experiment [4] it was 50 µM (active); in experiment [5], 9.92 µM (active); in experiment [7] it was 9.92 µM (active).
Turning to `CCOC(=O)CC(SP(=S)(OC)OC)C(=O)OCC` (stereo unspecified), the compound was classed as inactive in experiment [1], in experiment [2], in [4], in [5], in experiment [10] and in [6]. In addition, the outcome in experiment [7], in [8] and in experiment [9] was inactive.
In the case of `COc1ccc(C(c2ccc(OC)cc2)C(Cl)(Cl)Cl)cc1`, the AC50 in experiment [1] is 61.8 µM (active); in experiment [2] it was 77 µM (active); in [4], 14.1 µM (active). Moreover, the compound was called inactive in [5], in [6], in experiment [8] and in experiment [9].
In the case of `CN(C)C(=S)SSC(=S)N(C)C`, the outcome in [1], in experiment [2], in experiment [4], in [5], in [6] and in [7] was inactive. In addition, the compound was classed as inactive in experiment [8] and in [9].
On to `O=C(Nc1ccccc1)Nc1ccnc(Cl)c1`, for which the call in experiment [1] and in experiment [9] was inactive. Further, the half-maximal activity concentration (AC50) is 85.7 µM (active) in experiment [2]; 89.9 µM (active) in experiment [4]; 83.9 µM (active) in experiment [5]; 73.7 µM (active) in experiment [6]; 3.48 µM (active) in experiment [7]; 74.2 µM (active) in experiment [8].
On to `Cc1c(F)c(F)c(COC(=O)C2C(/C=C(\Cl)C(F)(F)F)C2(C)C)c(F)c1F` (stereo unspecified), for which the result in [1], in [2], in experiment [4], in experiment [5], in experiment [6] and in experiment [7] was inactive. Moreover, the compound was classed as inactive in experiment [8] and in experiment [9].
As for `CCOP(=S)(OCC)SCn1c(=O)oc2cc(Cl)ccc21`, the compound was called inactive in [1], in experiment [2], in [4], in experiment [5], in experiment [6] and in experiment [7]. For the same compound, the compound was called inactive in [8] and in experiment [9].
Regarding `COc1cnc(OC)n2nc(NS(=O)(=O)c3c(OCC(F)F)cccc3C(F)(F)F)nc12`, the call in [1], in experiment [2], in experiment [4], in experiment [5], in experiment [6] and in experiment [7] was inactive. Further, the result in [8] and in experiment [9] was inactive.
Take `CCOc1cc(Oc2ccc(C(F)(F)F)cc2Cl)ccc1[N+](=O)[O-]`: the compound was classed as inactive in experiment [1], in experiment [2], in [4], in experiment [8] and in experiment [9]. Also, the results for the AC50 in experiment [5], in experiment [6] and in experiment [7] were 9.39 µM (active), 50 µM (active) and 40.3 µM (active), respectively.
On to `CC(Oc1ccc(Cl)cc1Cl)C(=O)O` (stereo unspecified), for which the compound was classed as inactive in [1], in experiment [2], in [4], in experiment [5], in experiment [6] and in experiment [7]. In addition, the compound was called inactive in experiment [8] and in experiment [9].
On to `CCOC(=O)C(Cl)Cc1cc(-n2nc(C)n(C(F)F)c2=O)c(F)cc1Cl` (stereo unspecified), for which the compound was called inactive in experiment [1], in [2], in experiment [4], in experiment [5], in [6] and in [7]. Besides, the compound was classed as inactive in experiment [8] and in experiment [9].
In the case of `C=CCC1=C(C)[C@@H](OC(=O)[C@@H]2[C@@H](C=C(C)C)C2(C)C)CC1=O`, the call in [1], in [4], in [5], in [6], in experiment [8] and in [9] was inactive. The AC50 in experiment [2] is 74.2 µM (active); in experiment [7], 81.2 µM (active).
Take `CC1=C(C(=O)Nc2ccccc2)SCCO1`: the AC50 in experiment [1] is 50 µM (active). The compound was called inactive in experiment [2], in [4], in experiment [5], in [6], in [7] and in experiment [8]. Besides, the call in experiment [9] was inactive.
As to `O=C(O)COc1nc(Cl)c(Cl)cc1Cl`, the result in [1], in experiment [2], in experiment [4], in experiment [5], in experiment [6] and in [7] was inactive. Further, the compound was classed as inactive in [8] and in experiment [9].
On to `OC(c1ccc(Cl)cc1)(c1cncnc1)c1ccccc1Cl` (stereo unspecified), for which the AC50 was 66.2 µM (active) in experiment [1]; 2.46 µM (active) in [4]; 92.8 µM (active) in experiment [6]; 61.5 µM (active) in [7]; 66.4 µM (active) in experiment [9]. Moreover, the result in experiment [2], in experiment [5] and in [8] was inactive.

The values above are taken from PubChem BioAssay (EPA / NIEHS).
